# In PubChem BioAssay (NCI):
# About 83,000 compounds went through this panel and 20% of them were active in at least one assay; those are over-represented in the sample as a whole.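 Note: values are percent growth. 100 is the growth of untreated cells, values between 100 and 0 indicate rising inhibition; between -100 and 0 indicates cell death.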 A number with no mark means an inactive call. The source made the active and inactive calls. How the source made its calls: active means growth percent below 10; inactive means the rest.
# Tests used:
# Assay in all cases: NCI-60 one-dose screen, 48 h (100 = growth as untreated, 0 = no growth, -100 = all killed)
# Details in all cases: 10 µM unless noted
# HCT-15 colon = system: HCT-15 colon
# HT29 colon = system: HT29 colon
# SNB-75 CNS = system: SNB-75 CNS
# SNB-19 CNS = system: SNB-19 CNS
# U251 CNS = system: U251 CNS
# PC-3 prostate = system: PC-3 prostate
# SK-MEL-5 melanoma = system: SK-MEL-5 melanoma
# UACC-62 melanoma = system: UACC-62 melanoma
# LOX IMVI melanoma = system: LOX IMVI melanoma
# SK-MEL-28 melanoma = system: SK-MEL-28 melanoma
SMILES,growth (HCT-15 colon),growth (HT29 colon),growth (SNB-75 CNS),growth (SNB-19 CNS),growth (U251 CNS),growth (PC-3 prostate),growth (SK-MEL-5 melanoma),growth (UACC-62 melanoma),growth (LOX IMVI melanoma),growth (SK-MEL-28 melanoma)
COc1ccc(C2C3=C(COC3=O)N(CCO)c3cc(OC)c(OC)cc32)cc1 (stereo not given),98.9%,95.1%,93.3%,109%,101%,106%,100%,107%,101%,115%
COc1ccc(/C=C2\CCCC3=C2N=C2SC(C)=NN2C3c2ccc(OC)c(OC)c2)cc1OC (stereo not given),28.3%,4.84% (active),27.7%,45%,15.5%,40%,24.2%,34.6%,1.41% (active),58.9%
Cc1cc(C)c(C#N)c(SCC(=O)c2sc3c(C#N)c(C)cc(C)[n+]3c2[O-])n1,15.9%,-26.1% (active),9% (active),75.5%,7.69% (active),24%,10.8%,47.9%,20.4%,30.3%
COc1ccc(C2CC(c3cccc(Nc4ccnc5cc(Cl)ccc45)c3)=NN2c2ccccc2)cc1 (stereo not given),46.6%,60.8%,62.5%,78.3%,65.4%,67.5%,39.1%,29.5%,49%,84.9%
COc1cc(C2C=C(C)N=C3SC=NN32)cc(OC)c1OC (stereo not given),106%,101%,105%,95.9%,93.5%,72.7%,103%,100%,95.8%,100%
CCC(=O)NC(O)C(Cl)(Cl)C(C)Cl (stereo not given),95.6%,95.4%,91.7%,98.4%,98.6%,98.2%,97.7%,97.5%,96.4%,104%
COc1ccc2[nH]c(O)c(/C=c3/ccc4c(c3)N=C(c3ccc(F)cc3)N=4)c2c1,50.1%,84.5%,-12.3% (active),87.1%,42.1%,47.4%,61.5%,90.1%,16.3%,72.7%
O=S(=O)(NCC[C@@H]1C[C@H]1c1ccc2ccccc2c1)c1ccc(C(F)(F)F)cc1,93.4%,92.7%,73.6%,97.3%,93.5%,81.7%,94.5%,78.5%,97.8%,108%
O=C(/C=C/c1ccccc1)n1c(-c2ccccc2)nc2ccccc21,98.2%,110%,85.6%,94.7%,96.2%,95.6%,97.4%,103%,100%,108%
O=C(O)Cn1ccc2ccccc21,111%,106%,91.1%,98.9%,108%,101%,98.7%,104%,91.8%,134%
Nc1cc2nc3ccccc3oc-2cc1=O,18.2%,38.8%,-86% (active),80.8%,35.6%,27.8%,-97.9% (active),-75.2% (active),-11.4% (active),-56.2% (active)
c1ccc(C(CC2=NCCCN2)c2ccccc2)cc1,114%,102%,86.2%,107%,90.8%,83.9%,105%,89.6%,97.8%,107%
C[C@@H]1C[C@H](N)C[C@H](c2ccncc2NC(=O)c2ccc(F)c(-c3c(F)cccc3F)n2)C1,52.4%,10.9%,40.5%,69.3%,42.6%,24.2%,-59.8% (active),25.3%,33.1%,12.2%
Clc1ccc2c(c1)-c1ccccc1C1=NCCN12,20%,4.08% (active),49.5%,41.6%,25%,28.5%,19.9%,30.3%,11.7%,43.2%
CCCCCCCCCCCCCCCCOc1ccc(S(=O)(=O)N(C)C)cc1[N+](=O)[O-],97.2%,96.4%,21.2%,78.9%,50.6%,94.4%,101%,86.7%,120%,107%
CC(C)OC(=O)c1ccc([N+](=O)[O-])cc1,107%,102%,111%,109%,106%,102%,106%,100%,98%,110%
O=C(O)C1[S][Sb]([CH](C(=O)O)[CH](C(=O)O)[Sb]2[S]C(C(=O)O)C(C(=O)O)[S]2)[S]C1C(=O)O (stereo not given),87.6%,80.8%,83.8%,92.9%,73.1%,83.4%,3.78% (active),89.2%,8.37% (active),61.1%
O=C1OCC2=C1C(c1ccc(Cl)c(Cl)c1)c1cc3c(cc1N2CCO)CCC3 (stereo not given),13.4%,3.94% (active),18%,32.5%,16%,25.5%,30%,13.7%,32.8%,47.3%
O=C1OC(c2ccc(-c3ccccc3)cc2)=C/C1=C/c1c(Cl)cccc1Cl,83.7%,101%,85.1%,105%,102%,91.8%,101%,85.5%,103%,101%
CCN(CC)CCNc1c(C)cc(CO)c(Cl)c1C,106%,97%,90.2%,92.8%,105%,97.9%,106%,102%,98.8%,104%
CC(=O)Nc1ccc(Cl)cc1Cl,118%,103%,91.2%,97.8%,103%,308%,95.7%,96.4%,93.8%,157%
O=C(Nc1cccc(Cl)c1)Nc1cc(C(F)(F)F)ccc1Cl,9.83% (active),4.03% (active),18.2%,16.6%,6.86% (active),-3.53% (active),24.4%,-8.9% (active),-11.8% (active),25.5%
CC(=O)c1cccc(Nc2ncnc3ccc(NC(=O)c4ccco4)cc23)c1,86.8%,82.9%,94.3%,93.6%,98.1%,83.7%,70.4%,84.1%,92.5%,98.7%
COc1ccc2[nH]cc(C(c3ccc(Cl)cc3)N3CCCC3)c2c1 (stereo not given),89.7%,102%,90%,105%,92%,74.8%,88.5%,92.5%,90.7%,111%
CCN(CC)CCC(CNc1ccnc2cc(Cl)ccc12)c1ccc(O)cc1 (stereo not given),109%,29.5%,85.7%,103%,81.3%,61.1%,91.9%,103%,50.4%,107%
COc1cc(-c2nc(-c3nc4cc(C(=O)c5ccccc5)ccc4[nH]3)cc3c2[nH]c2ccccc23)cc(OC)c1OC,83.1%,104%,71.5%,103%,82%,65.8%,75.2%,76%,85.2%,102%
CC(C)NCCCCCNc1cc(O)cc2cccnc12,94.6%,54.2%,56.4%,107%,101%,92.4%,88.2%,94.5%,72.2%,91.6%
